Screening results (PubChem)
ATXN2 expr inh: inhibitors of ATXN2 expression | HEK-293 ATXN2-luciferase reporter, luminescence, 24 h | Potency, µM (doses to about 57 µM), without a hit: top-dose activity change, negative = inhibition, hits mostly inhibitors | 0.72% of 360,000 active | AID 1745845; note: potency is the fitted concentration of half-maximal effect; % is set by controls: 0 for no effect and ±100 for the full control effect; nearly all actives have a fitted effect of over 55% in size
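ATXN2-luciferase reporter cells (luciferase flanked by upstream and downstream ATXN2 gene portions) were treated 24 h at 37 °C with compounds at up to 57 uM. SteadyGlo luminescence gave expression; GF-AFC fluorescence gave viability.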
Integrin act MD: activators of alpha7 integrin expression for muscular dystrophy | 0.064% of 350,000 active | Potency, µM (titrated, usually from 38.3 µM), for inactives: top-dose activation, usual class: activators | alpha7betagal myoblasts, beta-gal FDG fluorescence, 48 h;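 note: potency is the fitted concentration of half-maximal effect; 100% = response of the positive control SU9516; nearly all actives have a fitted effect of over 60% in size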
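alpha7betagal+/- myoblasts (passage 13, 250/well) treated 48 h at 37C with compounds at 1:260 dilution of DMSO stock. Lysed, then beta-galactosidase activity read as FDG fluorescence (ex 480/em 540) after 30 min, with pre-read for autofluorescence.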
IL-1B inflam inh: inhibitors of inflammasome signaling (IL-1 beta secretion); 4.7% of 360,000 active; activity change, % at 57.5 µM; THP-1 LPS/ATP IL-1B secretion, AlphaLISA, 16 h; hits give low values; AID 743279; in the data active = activity change below about -50%; inconclusive = mostly about -30% to -49%; note: % is set by controls: 0 for no effect and ±100 for the full control effect
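Secreted IL-1B measured by AlphaLISA bead assay after 16 h compound exposure of THP-1 cells; compounds (final up to 57.5 uM) added 1 h before LPS (250 ng/mL) and ATP (1.25 mM) stimulation; lower signal means less secretion.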
ATXN viability: viability counter-screen for ATXN expression inhibitors; 0.49% of 400,000 active; AID 651635; S2 cells (HEK-293 line with an ATXN2-luciferase reporter) viability, CellTiter-Fluor protease fluorescence, 24 h; Potency, µM (titrated, usually from 56.7 µM), most hits filed as cytotoxic; note: potency is the fitted concentration of half-maximal effect; nearly all actives have a fitted effect of over 40% in size
DRD3 agonist: D3 dopamine receptor (human) agonism; D3R DiscoveRx beta-arrestin cells, luminescence, 90 min; max activation, %; 0.58% of 410,000 active; in the data active = max activation above about 30%; note: 0% is about no effect
Target sequence (P35462 whole entry, looked up): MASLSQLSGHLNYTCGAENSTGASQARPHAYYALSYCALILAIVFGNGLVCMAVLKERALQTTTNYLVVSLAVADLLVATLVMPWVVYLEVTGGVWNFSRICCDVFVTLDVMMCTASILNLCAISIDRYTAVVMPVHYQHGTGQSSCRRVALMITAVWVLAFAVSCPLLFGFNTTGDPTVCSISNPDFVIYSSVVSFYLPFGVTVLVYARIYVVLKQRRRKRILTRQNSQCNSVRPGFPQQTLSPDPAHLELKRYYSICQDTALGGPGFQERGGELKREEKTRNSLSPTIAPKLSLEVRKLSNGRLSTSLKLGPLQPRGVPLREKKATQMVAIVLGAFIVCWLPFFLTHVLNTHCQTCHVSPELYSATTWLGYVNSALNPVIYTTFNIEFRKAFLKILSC
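Agonist-mode cell screen: cells plated at 1500/well and incubated overnight at 37 °C, then exposed to library compounds for 90 min at 37 °C. Detection reagent was added for 30–60 min at room temperature, and luminescence was read.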
D3 antag: antagonists of human D3 dopamine receptor; P35462; D3R cells, DiscoveRx beta-arrestin luminescence, antagonist mode; hits give low values; max response, negative = inhibition, %; 2.5% of 360,000 active; in the data active = max response below about -50%; inconclusive = no clear call, values can overlap the other calls; note: % is set by controls: 0 for no effect and ±100 for the full control effect
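Cells plated overnight at 1500 cells/well, then exposed to library compounds with dopamine controls for 90 minutes at 37 degrees C. DiscoveRx reagent added for 30–60 minutes at room temperature; luminescence read, quantitative HTS format.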
* marks the source's active call; other numbers are inactive results; i = inactive; ? = inconclusive; · = no result given; [ ] = remark or other dose. An excerpt weighted towards active compounds, which were near 7% of everything screened. Unless noted, calls come from the whole dose curve; as a rule, active = well fitted curve in the direction sought with a large enough effect; inconclusive = small, poorly fitted or top-dose-only effect, or another doubt; inactive = no such curve, though single readings can be large; an effect the other way counts as inactive or inconclusive.

SMILES	ATXN2 expr inh	Integrin act MD	IL-1B inflam inh	ATXN viability	DRD3 agonist	D3 antag
CCCCC1CC(CSC(=N)N)OC1=O (centres undefined)	35%	-28%	-13	i	-1	-12
COCCN(CCNC(=O)c1ccc(NC2=NC3CS(=O)(=O)CC3S2)cc1)Cc1ccco1 (centres undefined)	-4%	-2%	-21	?	5	-3
COc1ccc(C=C(C#N)c2ccc(OC)cc2)cc1	96%	-4%	-58*	i	-2	-17
Cc1ccc(NCc2nnc(SCCN3CCCCC3)n2CC2CCCO2)cc1Cl (centres undefined)	-7%	0%	-18	i	-8	-51*
O=C(NCCc1c[nH]c2ccccc12)c1ccc([N+](=O)[O-])o1	·	-40%	-87*	?	2	-13
CCN(CC)/C(Sc1ccccc1)=C(\C(Cl)=C(Cl)Cl)[N+](=O)[O-]	-4%	-8%	-89*	i	-1	-2
Cc1ccc(Oc2ccc(C(=O)NCc3ccncc3)cc2)cc1	?	-21%	-51*	i	-5	15
CC(C)Cn1c(SCC(=O)NCCCN2CCCC2=O)nc2ccccc21	-2%	18%	4	i	-9	-9
COc1ccc(CC(N)c2csc(Nc3cc(NCCCO)ncn3)n2)cc1 (centres undefined)	?	·	-57*	i	-14	0
O=C(Nc1ccccc1)c1cccc(N2C(=O)C3C4C=CC(C5CC45)C3C2=O)c1 (centres undefined)	-21%	9%	-55*	?	9	4
CCNC(=O)C1(C)CCCN(Cc2cccc3c2OCCO3)C1 (centres undefined)	0%	·	21	i	-2	-10
CCCCC(=O)NNC(=S)NC(=O)CCC	-36%	-19%	-95*	i	1	-58*
COCCNC(=O)CSc1ccc(Cl)cc1	-11%	17%	0	?	4	4
CCc1cccc2c(C(=O)CCl)c[nH]c12	6%	-65%	-95*	?	12	-11
Cc1ccc(S(=O)(=O)N2CCCCC2)cc1C(=O)N(C)CC(=O)Nc1ccc(Cl)c(C(F)(F)F)c1	?	-10%	-56*	·	-5	?
Cc1ccc(/C=N/N2CCN(Cc3ccc(C)cc3)CC2)cc1	1%	1%	2	i	-21	-6
O=C(O)C1(C(=O)O)CCCC1	1%	-32%	-5	i	6	3
CCc1cc2c(=O)[nH]c(-c3ccccn3)nc2s1	?	-65%	-95*	5.6µM*	-22	-68*
CC(C)CCNS(=O)(=O)c1cc2c3c(c1)CCN3C(=O)CC2	·	-13%	8	i	-7	-5
Cc1cc(C)n(CC(O)COc2ccc(Cl)cc2)n1 (centres undefined)	1%	21%	-5	i	1	-20
Cc1ccc(NC(=S)NC2CCN(Cc3ccccc3)CC2)cc1	-6%	-31%	-20	i	-27	-61*
Cc1ccc(CS(=O)(=O)c2ncc(Cl)c(C(=O)Nc3nnc(C(C)C)s3)n2)cc1	?	-77%	-101*	?	-21	0
COc1ccc(C2C(C(=O)c3sc(C)nc3C)=C(O)C(=O)N2CCN2CCOCC2)cc1 (centres undefined)	5%	9%	18	i	-19	?
CN1CCN(S(=O)(=O)c2ccc(SCCOc3ccc(Cl)cc3)nc2)CC1	-21%	-27%	?	?	-2	6
O=[N+]([O-])c1cccc(-c2csc(Nc3ccccc3)n2)c1	45%	-13%	-105*	i	1	-14
Cc1ccc(CSc2nnc(CS(=O)Cc3ccc(Cl)cc3Cl)n2C)cc1 (centres undefined)	2%	2%	-20	?	-9	-12
Cc1ccc(S(=O)(=O)N2CCC(C(=O)NCC3CCCCC3)CC2)cc1	-17%	-9%	-1	i	-15	-65*
O=C(NNC(=S)Nc1ccccc1)c1ccccc1[N+](=O)[O-]	35%[11.3 µM]	33%	-73*	i	6	-11
CCOc1ccc2c(c1)sc(N)[n+]2Cc1cc(C)cc2cccnc12	?	-58%	-92*	?	-17	-19
CC(=O)Oc1ccc(C(=O)Nc2ccc(C3(C#N)CCCC3)cc2)cc1	·	-30%	-59*	?	-6	-24
